Assay results reported in PubChem BioAssay (EPA / NIEHS).
Where a structure was tested more than once in an assay, its records may differ in their call. Active and inactive are the calls of the source. How the source made its calls: active means hit-call score of the fitted dose curve at least 0.9, where 1 is the maximum; inactive means score below 0.9.

Key:
[1] = read-out: Intercellular Adhesion Molecule 1 (ICAM1), ICAM1 (gene 3383); assay: BSK_BE3C_ICAM1: BioMAP Diversity Plus: BE3C Assay for Intercellular Adhesion Molecule 1 (ICAM1) Biomarker Activity (AID 2284278); conditions: primary human bronchial epithelial cells;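 further: cell-surface ICAM-1 protein level quantified by ELISA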
Method in brief: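 ELISA read-out of ICAM-1 on human lung bronchial epithelial primary cells, 24 h post-dosing; positive-direction curve fit, DMSO = baseline. SRB total-protein staining of parallel cultures flagged overt cytotoxicity.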

[2] = read-out: Interferon-inducible T-cell alpha chemoattractant (ITAC), CXCL11 (gene 6373); assay: BSK_BE3C_ITAC: BioMAP Diversity Plus: BE3C Assay for Interferon-inducible T-cell alpha chemoattractant (ITAC) Biomarker Activity (AID 2284279); conditions: primary human bronchial epithelial cells
Method in brief: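 The assay measures I-TAC levels by ELISA in human primary bronchial epithelial cell cultures 24 hours after chemical treatment. Values reflect signal increase over the DMSO baseline.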

[3] = read-out: Interleukin-8 (IL8), CXCL8 (gene 3576); assay: BSK_BE3C_IL8: BioMAP Diversity Plus: BE3C Assay for Interleukin-8 (IL8) Biomarker Activity (AID 2284280); conditions: primary human bronchial epithelial cells
Method in brief: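 Measured at 24 h after treatment, IL-8 from human primary bronchial epithelial cells is determined by ELISA, and the response is modelled as increasing relative to DMSO negative control.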

[4] = read-out: Epidermal growth factor receptor (EGFR), EGFR (gene 1956); assay: BSK_BE3C_EGFR: BioMAP Diversity Plus: BE3C Assay for Epidermal growth factor receptor (EGFR) Biomarker Activity (AID 2284281); conditions: primary human bronchial epithelial cells
Method in brief: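 Measured 24 h after dosing in primary human bronchial epithelial cultures, EGFR was read by ELISA; gain of signal over DMSO control defined activity.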

[5] = read-out: KRT18 (gene 3875); assay: BSK_BE3C_Keratin818: BioMAP Diversity Plus: BE3C Assay for Keratin 818 Biomarker Activity (AID 2284282); conditions: primary human bronchial epithelial cells
Method in brief: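 ELISA read-out of Keratin 8/18 in BE3C human bronchial epithelial cultures, 24 h post-dosing; positive-direction fit vs DMSO baseline.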

[6] = read-out: Plasminogen activator inhibitor-1 (PAI1), SERPINE1 (gene 5054); assay: BSK_CASM3C_PAI1: BioMAP Diversity Plus: CASM3C Assay for Plasminogen activator inhibitor-1 (PAI1) Biomarker Activity (AID 2284284); conditions: primary human coronary artery smooth muscle cells
[7] = read-out: TIMP metallopeptidase inhibitor 2 (TIMP2), TIMP2 (gene 7077); assay: BSK_hDFCGF_TIMP2: BioMAP Diversity Plus: hDFCGF Assay for TIMP metallopeptidase inhibitor 2 (TIMP2) Biomarker Activity (AID 2284289); conditions: primary human foreskin fibroblasts
Method in brief: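 Primary human foreskin fibroblasts in the hDFCGF system, dosed for 24 h; TIMP-2 level measured by ELISA, fitted in the positive direction against DMSO; cytotoxicity checked in parallel by sulforhodamine B total protein staining.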

[8] = BSK_MyoF_SRB: Viability Assessment in the BioMAP Diversity Plus: MyoF Assay (AID 2284267); conditions: primary human lung fibroblasts;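 further: total protein by SRB absorbance in parallel cultures as cytotoxicity measure; cells assessed 24 h after compound addition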
Method in brief: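 Lung fibroblast cultures, 24 h post-dose; fix 10% TCA, stain 0.1% SRB, read 560 nm. Signal = total protein as cytotoxicity measure; fitted relative to DMSO negative control.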

[9] = read-out: Matrix Metallopeptidase 1 (MMP1), MMP1 (gene 4312); assay: BSK_MyoF_MMP1: BioMAP Diversity Plus: MyoF Assay for Matrix Metallopeptidase 1 (MMP1) Biomarker Activity (AID 2284268); conditions: primary human lung fibroblasts
Method in brief: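 Human lung fibroblasts (MyoF system) exposed to chemical for 24 h in 96-well format; MMP1 biomarker quantified by ELISA, with activity fitted in the positive direction relative to DMSO baseline.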

[10] = read-out: TIMP metallopeptidase inhibitor 1 (TIMP1), TIMP1 (gene 7076); assay: BSK_MyoF_TIMP1: BioMAP Diversity Plus: MyoF Assay for TIMP metallopeptidase inhibitor 1 (TIMP1) Biomarker Activity (AID 2284269); conditions: primary human lung fibroblasts
Method in brief: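 TIMP-1 levels were determined by ELISA in human lung fibroblasts treated for 24 h. DMSO served as negative control and baseline for upward curve fitting.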

[11] = read-out: KRT18 (gene 3875); assay: BSK_BF4T_Keratin818: BioMAP Diversity Plus: BF4T Assay for Keratin 818 Biomarker Activity (AID 2284266); conditions: primary human bronchial epithelial cells with fibroblasts
Method in brief: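 Keratin 8/18 levels quantified by ELISA after 24 h chemical treatment of bronchial epithelial cell/dermal fibroblast co-cultures, fitted in positive direction relative to DMSO. Parallel SRB staining tracks overt cytotoxicity.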

[12] = read-out: Matrix Metallopeptidase 3 (MMP3), MMP3 (gene 4314); assay: BSK_BF4T_MMP3: BioMAP Diversity Plus: BF4T Assay for Matrix Metallopeptidase 3 (MMP3) Biomarker Activity (AID 2284271); conditions: primary human bronchial epithelial cells with fibroblasts
Method in brief: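 MMP-3 level read by ELISA after 24 h chemical exposure of bronchial epithelial cell/dermal fibroblast co-cultures, fitted upward relative to DMSO. Parallel cultures stained with 0.1% SRB after TCA fixation gauge overt cytotoxicity.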

[13] = read-out: Tissue plasminogen activator (tPA), PLAT (gene 5327); assay: BSK_BF4T_tPA: BioMAP Diversity Plus: BF4T Assay for Tissue plasminogen activator (tPA) Biomarker Activity (AID 2284272); conditions: primary human bronchial epithelial cells with fibroblasts
Method in brief: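 tPA level quantified by ELISA at 24 h post-treatment in bronchial epithelial/dermal fibroblast co-cultures, gain of signal scored against DMSO baseline. Parallel cultures stained with 0.1% SRB (560 nm) to flag overt cytotoxicity.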

[14] = read-out: Plasminogen Activator Inhibitor-1 (PAI1), SERPINE1 (gene 5054); assay: BSK_BF4T_PAI1: BioMAP Diversity Plus: BF4T Assay for Plasminogen Activator Inhibitor-1 (PAI1) Biomarker Activity (AID 2284273); conditions: primary human bronchial epithelial cells with fibroblasts
Method in brief: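 PAI-1 levels quantified by ELISA 24 h post-dosing in bronchial epithelial cell plus dermal fibroblast cultures. Signal gain referenced to DMSO baseline. Sulforhodamine B total-protein staining of parallel wells checked cytotoxicity.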

[15] = read-out: urokinase Plasminogen Activator (uPA), PLAU (gene 5328); assay: BSK_BF4T_uPA: BioMAP Diversity Plus: BF4T Assay for urokinase Plasminogen Activator (uPA) Biomarker Activity (AID 2284275); conditions: primary human bronchial epithelial cells with fibroblasts
Method in brief: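 uPA levels measured by ELISA at 24 hours in BF4T cultures (bronchial epithelial cells plus dermal fibroblasts) and compared with DMSO; cytotoxicity tracked in parallel cultures by sulforhodamine B staining.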

[16] = read-out: Interleukin-8 (IL8), CXCL8 (gene 3576); assay: BSK_IMphg_IL8: BioMAP Diversity Plus: IMphg Assay for Interleukin-8 (IL8) Biomarker Activity (AID 2284277); conditions: primary human endothelial cells with macrophages
Method in brief: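 IL-8 levels were measured by ELISA 24 h after dosing in primary human venular endothelial cell–macrophage cultures, referenced to DMSO; parallel SRB staining monitored overt cytotoxicity.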

[17] = read-out: Vascular cell adhesion molecule 1 (VCAM1), VCAM1 (gene 7412); assay: BSK_IMphg_VCAM1: BioMAP Diversity Plus: IMphg Assay for Vascular cell adhesion molecule 1 (VCAM1) Biomarker Activity (AID 2284286); conditions: primary human endothelial cells with macrophages
Method in brief: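 ELISA read-out of VCAM-1 on venular endothelial cell/macrophage co-cultures at 24 h post-treatment, with DMSO as baseline and positive-direction fitting. Parallel sulforhodamine B total-protein staining (560 nm) served as the overt cytotoxicity measure.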

[18] = read-out: Interleukin-1 alpha (IL1a), IL1A (gene 3552); assay: BSK_IMphg_IL1a: BioMAP Diversity Plus: IMphg Assay for Interleukin-1 alpha (IL1a) Biomarker Activity (AID 2284290); conditions: primary human endothelial cells with macrophages
Method in brief: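 IL-1α is quantified by ELISA at 24 h in the endothelial/macrophage IMphg co-culture, with gain of signal fitted relative to DMSO. Parallel SRB total-protein staining flags overt toxicity.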

[19] = read-out: Macrophage colony-stimulating factor (MCSF), CSF1 (gene 1435); assay: BSK_IMphg_MCSF: BioMAP Diversity Plus: IMphg Assay for Macrophage colony-stimulating factor (MCSF) Biomarker Activity (AID 2284293); conditions: primary human endothelial cells with macrophages
Method in brief: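 M-CSF was measured by ELISA in human venular endothelial cell/macrophage co-cultures dosed for 24 hours. Sulforhodamine B staining of parallel cultures assessed cytotoxicity; data fitted against DMSO baseline.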

[20] = read-out: Interleukin-10 (IL10), IL10 (gene 3586); assay: BSK_IMphg_IL10: BioMAP Diversity Plus: IMphg Assay for Interleukin-10 (IL10) Biomarker Activity (AID 2284294); conditions: primary human endothelial cells with macrophages
Method in brief: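 IL-10 read by ELISA after 24 h chemical exposure of primary human venular endothelial cell/macrophage cocultures, with DMSO as baseline. Parallel SRB staining (560 nm) gauged overt cytotoxicity.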

Measured: AC50

COP(=O)(CCC(=O)NCO)OC
inactive: [1] | [2] | [3] | [4] | [5] | [6] | [7]

ClC(Cl)=C(c1ccc(Cl)cc1)c1ccccc1Cl
active: [8] 6.71 µM | [9] 9.59 µM | [10] 5.76 µM

O=P(OCC(Br)CBr)(OCC(Br)CBr)OCC(Br)CBr (stereo not given)
active: [9] 25.9 µM
inactive: [8] | [10]

CCOP(=S)(OCC)SCSc1ccc(Cl)cc1
active: [9] 30.1 µM
inactive: [8] | [10]

O=S1(=O)OCC2C(CO1)C1(Cl)C(Cl)=C(Cl)C2(Cl)C1(Cl)Cl (stereo not given)
inactive: [8] | [9] | [10]

O=S(=O)(F)C(F)(F)C(F)(F)C(F)(F)C(F)(F)C(F)(F)C(F)(F)C(F)(F)C(F)(F)F
inactive: all assays above

CCOP(=S)(OCC)SCS(=O)(=O)CC
inactive: [8] | [9] | [10]

CCCCC(CC)COC(=O)c1c(Br)c(Br)c(Br)c(Br)c1C(=O)OCC(CC)CCCC (stereo not given)
inactive: [8] | [9] | [10]

FC(F)(F)C(F)(C(F)(F)F)C(F)(F)C(F)(F)CC1CO1 (stereo not given)
active: [7] 0.319 µM
inactive: [11] | [8] | [9] | [10] | [12] | [13] | [14] | [15] | [16] | [1] | [2] | [3] | [4] | [5] | [6] | [17] | [7] | [18] | [19] | [20]

COP(N)(=S)OC
inactive: [8] | [9] | [10]

O=C(O)C(F)(F)OC(F)(F)C(F)(F)OC(F)(F)F
inactive: [11] | [8] | [9] | [10] | [12] | [13] | [14] | [15] | [16] | [1] | [2] | [3] | [4] | [5] | [6] | [17] | [7] | [18] | [19] | [20]
active: [16] 22 µM
